uPA generation = qHTS for Inhibitors of Cell Surface uPA Generation; hit rate 0.31% among 330,000; Potency, µM (top dose mostly 38.3 µM), hits mostly inhibitors; cell surface uPA generation assay, qHTS; active means well fitted inhibition curve with a large enough effect; inconclusive means small, poorly fitted or top-dose-only effect; inactive means no such curve, though single readings can be large or run the other way; tested in mouse RAW 264.7 cells; further: nearly all actives have a fitted effect of over 55% in size
Gal4-VP16 FLuc = VP16 counterscreen qHTS for inhibitors of ROR gamma transcriptional activity; Drosophila S2 Gal4-VP16 UAS-luciferase, luminescence, 20 h; Potency, µM (highest dose often 53.6 µM), usual class: inhibitors; hit rate 3.5% among 310,000;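 further: Gal4-VP16 expression switched on by copper sulfate through the metallothionein promoter; nearly all actives have a fitted effect of over 50% in size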
RORgamma inh = qHTS for inhibitors of ROR gamma transcriptional activity | Potency, µM (series often up to 53.6 µM), actives largely listed as inhibitors | AID 2551, 2010 | Drosophila S2 Gal4-RORgamma UAS-luciferase reporter, 20 h | hit rate 5.4% among 310,000 | Nuclear receptor ROR-gamma (Mus musculus), P51450; further: nearly all actives have a fitted effect of over 60% in size
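In this cell-based reporter format, copper sulfate (700 uM final) drives Gal4–ROR gamma fusion expression from a metallothionein promoter in Drosophila Schneider cells; compounds preincubated 1 hr, reporter read after 20 hr at ambient temperature.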
TRPV1 PAM = HTS Assay for Compounds that Act as Potentiators of the Vanilloid Receptor 1; hit rate 0.02% among 320,000; TRPV1-expressing cells, Fluo-8 calcium influx, capsaicin EC20 potentiation; potentiation, % at 8.33 µM; Transient receptor potential cation channel subfamily V member 1 (Homo sapiens), Q8NER1; in the data active means potentiation above about 80%; inconclusive means between about 30% and that limit
Target sequence (Q8NER1 whole entry, looked up): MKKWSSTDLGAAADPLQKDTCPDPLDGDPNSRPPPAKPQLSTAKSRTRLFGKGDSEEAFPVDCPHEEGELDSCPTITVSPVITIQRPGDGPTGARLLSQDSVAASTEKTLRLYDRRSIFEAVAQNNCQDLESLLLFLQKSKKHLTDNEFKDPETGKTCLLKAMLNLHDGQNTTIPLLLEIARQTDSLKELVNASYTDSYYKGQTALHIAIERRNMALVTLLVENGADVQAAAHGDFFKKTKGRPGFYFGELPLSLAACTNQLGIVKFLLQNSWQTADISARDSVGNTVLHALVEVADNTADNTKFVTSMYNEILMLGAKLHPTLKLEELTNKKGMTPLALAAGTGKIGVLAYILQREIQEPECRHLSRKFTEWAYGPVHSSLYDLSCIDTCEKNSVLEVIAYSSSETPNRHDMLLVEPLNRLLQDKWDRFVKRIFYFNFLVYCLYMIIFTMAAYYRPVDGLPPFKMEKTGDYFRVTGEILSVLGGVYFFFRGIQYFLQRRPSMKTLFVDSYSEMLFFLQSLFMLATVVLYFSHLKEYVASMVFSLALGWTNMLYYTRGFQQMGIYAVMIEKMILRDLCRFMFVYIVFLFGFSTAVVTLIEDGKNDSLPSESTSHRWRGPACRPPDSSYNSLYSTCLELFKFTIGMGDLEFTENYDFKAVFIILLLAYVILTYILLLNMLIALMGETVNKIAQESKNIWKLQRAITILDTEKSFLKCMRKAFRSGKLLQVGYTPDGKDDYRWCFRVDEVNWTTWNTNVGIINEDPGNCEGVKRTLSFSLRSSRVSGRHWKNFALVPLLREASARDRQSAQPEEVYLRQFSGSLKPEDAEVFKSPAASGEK
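TRPV1-expressing cells were cultured overnight at 35.5C and loaded with Fluo-8 calcium dye for 40 to 90 min at room temperature. After a 10 s baseline, compound was added and calcium influx was read kinetically for 3 min (ex 480/em 520 nm).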
TRPV1 agonist = HTS Assay for Compounds that Act as Agonists of the Vanilloid Receptor 1; TRPV1-expressing cells, Fluo-8 calcium influx, agonist mode; activation, % at 8.33 µM; hit rate 0.19% among 320,000; AID 540275, 2011; in the data active means activation above about 80%; inconclusive means between about 30% and that limit
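Cells expressing TRPV1 were dye-loaded with Fluo-8 and read kinetically: 10 s baseline, 3 min after compound (agonist portion), then 2 min after EC20 capsaicin (allosteric enhancer portion). Calcium-bound dye fluorescence at 480/520 nm.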
Hits are given with their value; [ ] = another dose, or the depositor's remark. The list is not random: actives were taken first. Their share in the collection is about 5.8%. Unless noted, the call rests on the fitted dose curve; in most records, active means well fitted curve in the direction sought with a large enough effect; inconclusive means small, poorly fitted or top-dose-only effect, or another doubt; inactive means no such curve, though single readings can be large; an effect the other way counts as inactive or inconclusive.

How did O=C1COc2ccc(N3C(=O)C=CC3=O)cc2N1 do in these assays?
Gal4-VP16 FLuc: 10µM; RORgamma inh: 6.3µM; TRPV1 PAM: inactive; TRPV1 agonist: inactive

Results for CNC(=S)N/N=C(\C)c1ccc(C(C)(C)C)cc1 ?
uPA generation: inactive; Gal4-VP16 FLuc: 0.891µM; RORgamma inh: 1.12µM; TRPV1 PAM: inactive; TRPV1 agonist: inconclusive

How did COc1ccc(NC(=O)c2cnc(C)cn2)c2ncccc12 do in these assays?
Gal4-VP16 FLuc: 0.562µM; RORgamma inh: 0.316µM; TRPV1 PAM: inactive; TRPV1 agonist: inactive

What do the screens show for `CCCc1nnc(NC(=O)CCC(=O)NC2CCCC2)s1`?
uPA generation: inconclusive; Gal4-VP16 FLuc: inactive; RORgamma inh: inactive; TRPV1 PAM: inactive; TRPV1 agonist: inactive

Results for O=c1c2nncn2c2cc(C(F)(F)F)ccc2n1CCNc1ncc(C(F)(F)F)cc1Cl ?
uPA generation: inactive; Gal4-VP16 FLuc: inactive; RORgamma inh: inactive; TRPV1 PAM: inactive; TRPV1 agonist: inactive

Results for CCn1nc(C)cc1-c1nnc(SCC(=O)Nc2ccccc2)n1CCCOC ?
uPA generation: inactive; Gal4-VP16 FLuc: inactive; RORgamma inh: inactive; TRPV1 PAM: inactive; TRPV1 agonist: inactive

Results for CCOC(=O)c1cnc(-n2nc(C)cc2C)nc1NC ?
Gal4-VP16 FLuc: 5.6µM; RORgamma inh: 1.6µM; TRPV1 PAM: inactive; TRPV1 agonist: inactive

How did Cc1cccc(N2CCN(CC(=O)NCc3ccc(Cl)cc3)CC2)c1C do in these assays?
uPA generation: inactive; Gal4-VP16 FLuc: inactive; RORgamma inh: inactive; TRPV1 PAM: inactive; TRPV1 agonist: 83

Results for O=C(Nc1nccs1)c1ccc(Br)cc1 ?
uPA generation: inconclusive; Gal4-VP16 FLuc: inconclusive; RORgamma inh: 8.9µM; TRPV1 PAM: inactive; TRPV1 agonist: inactive

Results for O=C(NC(=S)Nc1ccc(N2CCCC2)cc1)c1ccccc1[N+](=O)[O-] ?
uPA generation: inactive; Gal4-VP16 FLuc: 5µM; RORgamma inh: 4µM; TRPV1 PAM: inactive; TRPV1 agonist: inactive

How did COC(=O)Cn1cc(/C=N/NC(=O)c2ccc(C#N)cc2F)c2ccccc21 do in these assays?
uPA generation: inactive; Gal4-VP16 FLuc: inactive; RORgamma inh: 10µM; TRPV1 PAM: inactive; TRPV1 agonist: inactive

What do the screens show for `O=C(CSc1ccc2ccccc2n1)N/N=C/c1ccccc1O`?
uPA generation: inconclusive; Gal4-VP16 FLuc: 3.2µM; RORgamma inh: 1.4µM; TRPV1 PAM: inactive; TRPV1 agonist: inactive

How did Cc1ccc2[nH]c(C)c(CC(=O)NCc3ccccc3)c2c1 do in these assays?
uPA generation: inactive; Gal4-VP16 FLuc: inactive; RORgamma inh: inactive; TRPV1 PAM: inactive; TRPV1 agonist: inactive

How did CC1(C)SC2[C@@H](N=CN3CCCCCC3)C(=O)N2[C@H]1C(=O)O (stereo partly specified) do in these assays?
Gal4-VP16 FLuc: inactive; RORgamma inh: inactive[10 µM]

Results for O=S(=O)(c1ccc2ccccc2c1)N(CC1CO1)c1ccccc1 (stereo unspecified) ?
uPA generation: inactive; Gal4-VP16 FLuc: inactive; RORgamma inh: inactive; TRPV1 PAM: inactive; TRPV1 agonist: inactive

How did O=S(=O)(c1ccccc1)N1CCC2(CCN(c3cccc(-c4ccccc4)c3)CC2)CC1 do in these assays?
Gal4-VP16 FLuc: inactive; RORgamma inh: inactive

Results for Cc1c2ccccc2c(C)c2c1ccc1ccccc12 ?
uPA generation: inconclusive; Gal4-VP16 FLuc: inconclusive; RORgamma inh: inactive; TRPV1 PAM: inactive; TRPV1 agonist: inactive

How did COc1cc(C(Nc2ccc3c(c2)OCO3)C(=O)NC2CCCCC2)cc(OC)c1OC (stereo unspecified) do in these assays?
uPA generation: inactive; Gal4-VP16 FLuc: inactive; RORgamma inh: inactive; TRPV1 PAM: inactive; TRPV1 agonist: inactive

What do the screens show for `C=CCN1C(=O)C(CC(=O)Nc2ccccc2)N(Cc2ccccn2)C1=S` (stereo unspecified)?
uPA generation: inactive; Gal4-VP16 FLuc: inactive; RORgamma inh: inactive; TRPV1 PAM: inactive; TRPV1 agonist: inactive

How did CN1CCN(c2ncc3nc(-c4ccccc4)c(=O)n(CCC#N)c3n2)CC1 do in these assays?
Gal4-VP16 FLuc: inactive; RORgamma inh: inactive

What do the screens show for `CC(C)(C)c1ccc(OCC(=O)NNC(=S)NC(=O)c2ccco2)c(Br)c1`?
uPA generation: inactive; Gal4-VP16 FLuc: 8.91µM; RORgamma inh: 5.01µM; TRPV1 PAM: inactive; TRPV1 agonist: inactive

Results for Cc1cc(C(=O)CCl)c(C)n1Cc1ccco1 ?
uPA generation: inactive; Gal4-VP16 FLuc: 18µM; RORgamma inh: 7.9µM; TRPV1 PAM: inactive; TRPV1 agonist: inactive

How did Cc1cc(C(=O)Nc2ccc(N3CCOCC3)c(Cl)c2)c(C)o1 do in these assays?
uPA generation: inconclusive; Gal4-VP16 FLuc: inactive; RORgamma inh: 3.2µM; TRPV1 PAM: inactive; TRPV1 agonist: inconclusive

What do the screens show for `CCc1nnc(NC(=O)c2ccc(Cl)c(S(=O)(=O)N3CCc4ccccc43)c2)s1`?
uPA generation: inactive; Gal4-VP16 FLuc: inconclusive; RORgamma inh: 20µM; TRPV1 PAM: inactive; TRPV1 agonist: inactive

How did O=C(OCn1ncc(Br)c(Br)c1=O)c1ccc(F)cc1 do in these assays?
uPA generation: inactive; Gal4-VP16 FLuc: 0.63µM; RORgamma inh: inconclusive; TRPV1 PAM: inactive; TRPV1 agonist: inactive

Results for Cc1ccc(Cn2cnc3ccccc32)cc1C ?
uPA generation: inactive; Gal4-VP16 FLuc: inconclusive; RORgamma inh: 10µM; TRPV1 PAM: inactive; TRPV1 agonist: inactive

Results for O=C(Cn1nnc(-c2ccc(N3CCOCC3)cc2)n1)OC1CCCCC1 ?
uPA generation: inactive; Gal4-VP16 FLuc: inactive; RORgamma inh: inactive; TRPV1 PAM: inactive; TRPV1 agonist: inactive

What do the screens show for `Cc1ccc(Cc2cnc(NC(=O)/C(C#N)=C/c3ccc(-c4ccccc4[N+](=O)[O-])o3)s2)cc1`?
uPA generation: inactive; Gal4-VP16 FLuc: 4.5µM; RORgamma inh: 2.2µM; TRPV1 PAM: inactive; TRPV1 agonist: inactive

Results for CCCn1c(-c2cccs2)nc2ccccc21 ?
uPA generation: inactive; Gal4-VP16 FLuc: 18µM; RORgamma inh: 4.5µM; TRPV1 PAM: inactive; TRPV1 agonist: inactive

What do the screens show for `Cc1cc(C(=O)CSc2nncs2)c(C)n1Cc1ccco1`?
uPA generation: inactive; Gal4-VP16 FLuc: inconclusive; RORgamma inh: inactive; TRPV1 PAM: inactive; TRPV1 agonist: inactive

What do the screens show for `CCCc1cc(=O)oc2cc(C)cc(OCC(=O)N[C@@H](CSCc3ccccc3)C(=O)O)c12`?
uPA generation: inactive; Gal4-VP16 FLuc: inactive; RORgamma inh: inactive; TRPV1 PAM: inactive; TRPV1 agonist: inactive

How did COc1cccc(C2CC(c3cccc(NS(C)(=O)=O)c3)=NN2C(=O)c2ccccc2)c1OC (stereo unspecified) do in these assays?
uPA generation: inactive; Gal4-VP16 FLuc: inactive; RORgamma inh: 2µM; TRPV1 PAM: inconclusive; TRPV1 agonist: inactive

Results for O=C(c1ccccc1)c1ccccc1 ?
uPA generation: inactive; Gal4-VP16 FLuc: inactive; RORgamma inh: inactive; TRPV1 PAM: inactive; TRPV1 agonist: inactive

Results for CC(C)(C)c1ccc(C(=O)N2CCC(=O)N([C@H](COCc3ccc(Cl)cc3)Cc3ccccc3)CC2)cc1 ?
Gal4-VP16 FLuc: inactive; RORgamma inh: inactive
